Assay results: PubChem BioAssay (NCATS)
Several values for one entry are separate records, joined by “and”; a condition that tells them apart may be missing. Equal entries are not always repeated. Records with an inconclusive call do not appear. Entries that show only a call come without a potency. Activity calls are given as the source filed them. The call rests on the fitted dose curve; in most records, active means well fitted curve in the direction sought with a large enough effect; inconclusive means small, poorly fitted or top-dose-only effect, or another doubt; inactive means no such curve, though single readings can be large; an effect the other way counts as inactive or inconclusive.

Test: qHTS assay to identify small molecule inhibitors of chordoma cells - UCH-2 (AID 1259356)
Conditions: UCH-2 chordoma viability, CellTiter-Glo ATP luminescence, 48 h; series mostly up to 46.1 µM
Potency means the concentration at half of the fitted maximal effect.

| SMILES | Potency |
| --- | --- |
| CC(C)(C)NCC(O)CSc1nc(-c2ccc(C(N)=O)s2)cs1 (centres undefined) | inactive |
| COc1ccc(C(=O)CCC(=O)O)c2ccccc12 | inactive |
| CCCCCCCCCCCCCCCCCC(=O)OC[C@@H](O)[C@H]1OC[C@H](O)[C@H]1O | inactive |
| Cn1cc(NC(=O)c2cc(NC(=O)c3cc(NC=O)cn3C)cn2C)cc1C(=O)NCCC(=N)N | inactive |
| CCOC(=O)[C@@H](N)CS | inactive |
| CCCCCCCCCCCCCCCCCCCCCC(=O)Nc1ccn([C@@H]2O[C@H](CO)[C@@H](O)[C@@H]2O)c(=O)n1 | inactive |
| CC[C@H]1OC(=O)[C@H](C)[C@@H](O[C@H]2C[C@@](C)(OC)[C@@H](O)[C@H](C)O2)[C@H](C)[C@@H](O[C@@H]2O[C@H](C)C[C@H](N(C)C)[C@H]2O)[C@](C)(O)C[C@@H](C)CN(C)[C@H](C)[C@@H](O)[C@]1(C)O | inactive |
| C[C@]12CCC(=O)C[C@@H]1CC[C@@H]1[C@@H]2CC[C@]2(C)C=CC[C@@H]12 | inactive |
| Oc1cccc(O)c1O | inactive |
| Cc1cc(-c2ccc(N=Nc3c(S(=O)(=O)O)cc4cc(S(=O)(=O)O)cc(N)c4c3O)c(C)c2)ccc1N=Nc1c(S(=O)(=O)O)cc2cc(S(=O)(=O)O)cc(N)c2c1O | 8.2 µM (active) |
| C[C@H](NCCc1ccc(O)cc1)[C@H](O)c1ccc(O)cc1 | inactive |
| CC(C)(C)CC(C)(C)c1cc(Cc2cc(C(C)(C)CC(C)(C)C)cc(-n3nc4ccccc4n3)c2O)c(O)c(-n2nc3ccccc3n2)c1 | inactive |
| OCc1ccccc1 | inactive |
| CC(C)C[C@H](NC(=O)[C@@H](Cc1c[nH]c2ccccc12)NC(=O)[C@H](Cc1ccc(O)cc1)NC(=O)[C@H](CO)NC(=O)[C@H](Cc1c[nH]c2ccccc12)NC(=O)[C@H](Cc1cnc[nH]1)NC(=O)[C@@H]1CCC(=O)N1)C(=O)N[C@@H](CCCN=C(N)N)C(=O)N1CCC[C@@H]1C(=O)NCC(N)=O | inactive |
| CNC(C)CCC=C(C)C (centres undefined) | inactive |
| C[S+](C)CCC(N)C(=O)O (centres undefined) | inactive |
| C[C@@H]1C[C@H]2[C@@H]3CCC4=CC(=O)C=C[C@]4(C)[C@@]3(F)[C@@H](O)C[C@]2(C)[C@@]1(O)C(=O)COC(=O)c1cccc(S(=O)(=O)O)c1 | inactive |
| C[C@]12CC[C@@H]3c4ccc(OC(=O)c5ccccc5)cc4CC[C@H]3[C@@H]1CC[C@@H]2O | inactive |
| CNCC(O)c1ccc(OC(=O)C(C)(C)C)c(OC(=O)C(C)(C)C)c1 (centres undefined) | inactive |

| SMILES | Potency |
| --- | --- |
| COc1ccc(C[C@H](C)NC[C@@H](O)c2ccc(O)c(NC=O)c2)cc1 | inactive |
| CCCCCCCCCCCC(=O)OC[C@@H](O)C1OC[C@H](O)[C@H]1O (some centres undefined) | inactive |
| OCC(O)CO | inactive |
| CC(=O)Nc1ccc(NC(=S)NC(=O)c2ccc(C(C)(C)C)cc2)cc1 | inactive |
| CC1CCCCN1CCCOC(=O)c1ccccc1 (centres undefined) | inactive |
| Nc1ncnc2c1ncn2[C@H]1CC[C@@H](CO)O1 | inactive |
| Nc1nc(NC2CC2)c2ncn([C@@H]3C=C[C@@H](CO)C3)c2n1 | inactive |
| Cc1ccc(S(=O)(=O)O)cc1C | inactive |
| COC(=O)CC[C@H](N)C(=O)O | inactive |
| CC(=O)NCCCS(=O)(=O)O | inactive |
| O=C(O)[C@@H]1C[C@H](CP(=O)(O)O)CCN1 | inactive |
| O=C1[O][Bi][O]c2ccccc21 | inactive |
| CCCCC(CC)CCC(CC(C)C)OS(=O)(=O)O (centres undefined) | inactive |
| CC(C)(C)c1ccc2c(S(=O)(=O)O)c(C(C)(C)C)ccc2c1 | inactive |
| CC(C)CCC[C@@H](C)[C@H]1CC[C@H]2[C@@H]3CC[C@@H]4C[C@H](O)CC[C@]4(C)[C@H]3CC[C@]12C | inactive |
| FC(F)(F)C(F)(F)C(F)(F)C(F)(F)C(F)(F)F | inactive |
| O=C(O)c1ccc(NC(=O)[C@H](Cc2ccc(O)cc2)NC(=O)c2ccccc2)cc1 | inactive |
| Cc1ccc(S(=O)(=O)NCl)cc1 | inactive |

Test: P-glycoprotein substrates identified in KB-8-5-11 adenocarcinoma cell line, qHTS therapeutic library screen (AID 1346987); further: nearly all actives have a fitted effect of over 65% in size
Conditions: KB-8-5-11 (P-gp overexpressing) viability, CellTiter-Glo, 72 h; series mostly up to 44.5 µM
How it was run: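 Luminescence from CellTiter-Glo, read 5 min after addition, quantified survival of KB-8-5-11 (P-gp-overexpressing) cells exposed to compounds for 72 h. AC50 was derived from concentration-response curves.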

| SMILES | Potency |
| --- | --- |
| CC(C)(C)NCC(O)CSc1nc(-c2ccc(C(N)=O)s2)cs1 (centres undefined) | inactive |
| COc1ccc(C(=O)CCC(=O)O)c2ccccc12 | inactive |
| CCCCCCCCCCCCCCCCCC(=O)OC[C@@H](O)[C@H]1OC[C@H](O)[C@H]1O | inactive |
| Cn1cc(NC(=O)c2cc(NC(=O)c3cc(NC=O)cn3C)cn2C)cc1C(=O)NCCC(=N)N | inactive |
| CCOC(=O)[C@@H](N)CS | inactive |
| CCCCCCCCCCCCCCCCCCCCCC(=O)Nc1ccn([C@@H]2O[C@H](CO)[C@@H](O)[C@@H]2O)c(=O)n1 | inactive |
| CC[C@H]1OC(=O)[C@H](C)[C@@H](O[C@H]2C[C@@](C)(OC)[C@@H](O)[C@H](C)O2)[C@H](C)[C@@H](O[C@@H]2O[C@H](C)C[C@H](N(C)C)[C@H]2O)[C@](C)(O)C[C@@H](C)CN(C)[C@H](C)[C@@H](O)[C@]1(C)O | inactive |
| C[C@]12CCC(=O)C[C@@H]1CC[C@@H]1[C@@H]2CC[C@]2(C)C=CC[C@@H]12 | inactive |
| Oc1cccc(O)c1O | inactive |
| Cc1cc(-c2ccc(N=Nc3c(S(=O)(=O)O)cc4cc(S(=O)(=O)O)cc(N)c4c3O)c(C)c2)ccc1N=Nc1c(S(=O)(=O)O)cc2cc(S(=O)(=O)O)cc(N)c2c1O | 9.2 µM (active) |
| C[C@H](NCCc1ccc(O)cc1)[C@H](O)c1ccc(O)cc1 | inactive |
| CC(C)(C)CC(C)(C)c1cc(Cc2cc(C(C)(C)CC(C)(C)C)cc(-n3nc4ccccc4n3)c2O)c(O)c(-n2nc3ccccc3n2)c1 | inactive |
| OCc1ccccc1 | inactive |
| CC(C)C[C@H](NC(=O)[C@@H](Cc1c[nH]c2ccccc12)NC(=O)[C@H](Cc1ccc(O)cc1)NC(=O)[C@H](CO)NC(=O)[C@H](Cc1c[nH]c2ccccc12)NC(=O)[C@H](Cc1cnc[nH]1)NC(=O)[C@@H]1CCC(=O)N1)C(=O)N[C@@H](CCCN=C(N)N)C(=O)N1CCC[C@@H]1C(=O)NCC(N)=O | inactive |
| CNC(C)CCC=C(C)C (centres undefined) | inactive |
| C[S+](C)CCC(N)C(=O)O (centres undefined) | inactive |
| C[C@@H]1C[C@H]2[C@@H]3CCC4=CC(=O)C=C[C@]4(C)[C@@]3(F)[C@@H](O)C[C@]2(C)[C@@]1(O)C(=O)COC(=O)c1cccc(S(=O)(=O)O)c1 | inactive |
| C[C@]12CC[C@@H]3c4ccc(OC(=O)c5ccccc5)cc4CC[C@H]3[C@@H]1CC[C@@H]2O | 4.61 µM (active) |
| CNCC(O)c1ccc(OC(=O)C(C)(C)C)c(OC(=O)C(C)(C)C)c1 (centres undefined) | inactive |

| SMILES | Potency |
| --- | --- |
| COc1ccc(C[C@H](C)NC[C@@H](O)c2ccc(O)c(NC=O)c2)cc1 | inactive |
| CCCCCCCCCCCC(=O)OC[C@@H](O)C1OC[C@H](O)[C@H]1O (some centres undefined) | inactive |
| OCC(O)CO | inactive |
| CC(=O)Nc1ccc(NC(=S)NC(=O)c2ccc(C(C)(C)C)cc2)cc1 | 6.51 µM (active) and 9.2 µM (active) |
| CC1CCCCN1CCCOC(=O)c1ccccc1 (centres undefined) | inactive |
| Nc1ncnc2c1ncn2[C@H]1CC[C@@H](CO)O1 | inactive |
| Nc1nc(NC2CC2)c2ncn([C@@H]3C=C[C@@H](CO)C3)c2n1 | inactive |
| Cc1ccc(S(=O)(=O)O)cc1C | inactive |
| COC(=O)CC[C@H](N)C(=O)O | inactive |
| CC(=O)NCCCS(=O)(=O)O | inactive |
| O=C(O)[C@@H]1C[C@H](CP(=O)(O)O)CCN1 | inactive |
| O=C1[O][Bi][O]c2ccccc21 | inactive |
| CCCCC(CC)CCC(CC(C)C)OS(=O)(=O)O (centres undefined) | inactive |
| CC(C)(C)c1ccc2c(S(=O)(=O)O)c(C(C)(C)C)ccc2c1 | inactive |
| CC(C)CCC[C@@H](C)[C@H]1CC[C@H]2[C@@H]3CC[C@@H]4C[C@H](O)CC[C@]4(C)[C@H]3CC[C@]12C | inactive |
| FC(F)(F)C(F)(F)C(F)(F)C(F)(F)C(F)(F)F | inactive |
| O=C(O)c1ccc(NC(=O)[C@H](Cc2ccc(O)cc2)NC(=O)c2ccccc2)cc1 | inactive |
| Cc1ccc(S(=O)(=O)NCl)cc1 | inactive |
